Measurements as given in PubChem BioAssay AID1578 (Sanford-Burnham Center for Chemical Genomics, 2009).
The whole screen tested about 290,000 compounds, of which about 3,000 (1%) were called active. Many of the other results were omitted from the sample, so actives are more common in it than they were. Values without a mark were called inactive. Cut-off read from the data, not from the text of the source: active = inhibition mostly above about 36% (no sharp cut-off); inactive = mostly below about 34%.

Test: NOD1 signaling inhibitors, primary screen, cell-based, luminescence, uHTS (AID 1578);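 note: HEK-293T reporter cells stimulated with the NOD1 agonist gamma-tri-DAP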
Conditions: NOD1-driven NF-kB luciferase reporter cells, at 4 µM, stronger effect = higher value

Row | SMILES | inhibition
1 | O=C(Nc1nc2ccccc2n1CCOc1ccccc1)c1ccco1 | 35.8%
2 | O=C(O)c1ccc(NS(=O)(=O)c2cccc(C(=O)Nc3ccc(Br)cc3)c2)cc1 | -13.1%
3 | O=C(CCCCl)Nc1c2c(nn1-c1ccccc1)CSC2 | -34.6%
4 | CCOc1ccc(OCC)c(S(=O)(=O)n2cc(C)nc2CC)c1 | -17.2%
5 | Cc1ccc(Nc2nnc(-c3ccc4c(c3)OCO4)o2)c(C)c1 | -19.5%
6 | CC(C)(C)c1cc(C(=S)N2CCN(CCO)CC2)cc(C(C)(C)C)c1O | 11.9%
7 | Cc1cc(/C=C2\SC(=O)N(C)C2=O)c(C)n1-c1ccc(O)cc1 | 0.7%
8 | Cc1ccc(O)c(NC(=O)CSc2ccc(Cl)cc2)c1 | 17%
9 | COc1ccc(CNc2ncnc3cc(OC)c(OC)cc23)cc1OC | -17%
10 | COc1ccc(-c2oc(NC(C)=O)c(C#N)c2-c2ccc(OC)cc2)cc1 | 11.7%
11 | CCOC(=O)CC(NC(=O)c1ccco1)c1ccccc1Cl (configuration not stated) | -14.8%
12 | Oc1c(Br)cc(/C=N/NC(=S)NCc2ccco2)cc1Br | 15%
13 | CN(C(=O)c1cnc(N2CCN(c3ncccn3)CC2)c2ccccc12)c1ccc(Cl)cc1 | 14.2%
14 | CCN1C=C(Cc2cccs2)C2=C(C1)C(c1cccs1)C(C#N)=C(N)O2 (configuration not stated) | 30.4%
15 | CCOC(=O)N1CCN(C(=O)Cn2nc(C)c3sc4ccccc4c3c2=O)CC1 | 53.1% (active)
16 | CC(Sc1nc(N)cc(=O)[nH]1)C(=O)NC1CCCCC1 (configuration not stated) | -12%
17 | Cc1ccc(C2C(=O)c3ccccc3C2=O)cc1 | -11%
18 | COc1cc2c(cc1OC)C(c1ccccc1)N(C(=O)c1ccco1)CC2 (configuration not stated) | 3.6%
19 | Cc1ccc2[nH]cc(C(=O)CCl)c2c1 | 107% (active)
20 | COc1ccc(C(=O)/C=C/C(=O)N(CC(=O)NC2CCCCC2)Cc2ccc(F)cc2)c(O)c1 | 16.3%
21 | COc1ccc(OC)c2sc(NC(=O)c3ccc(S(=O)(=O)N(C)C)cc3)nc12 | -12.2%
22 | Cc1cc([N+](=O)[O-])nn1CCCC(=O)Nc1ccc(Cl)cc1Cl | -21%
23 | O=C(c1ccc(Cl)cc1)C1CCCN(Cc2ccc(Oc3ncccn3)cc2)C1 (configuration not stated) | 19.6%
24 | Cc1c(C(=O)N2CCCC2)sc(NC(=O)c2ccccc2)c1C#N | -9.5%
25 | Cn1nnnc1N=N/C(=N/Nc1ccccc1)c1ccccc1 | -8.4%

Row | SMILES | inhibition
26 | CCOC(=O)c1c(Nc2ccccc2)sc(/C=C2\C=Nc3ccccc32)c1O | -68%
27 | CCn1c(SCC(=O)Nc2nc(-c3ccc(C)cc3)cs2)nnc1-c1ccccc1 | 31%
28 | O=C(NC(=S)Nc1nc(-c2cccc([N+](=O)[O-])c2)cs1)c1cc(Cl)ccc1Cl | 13.4%
29 | Oc1ccccc1/C=N/NC(=S)NC1CC2C=CC1C2 (configuration not stated) | -1.4%
30 | COCCC(=O)N1CCC(Oc2ccc(C(=O)N3C[C@@H](C)O[C@@H](C)C3)cc2)CC1 | -23.9%
31 | Cc1ccc(S(=O)(=O)Nc2ccc3nc(C)sc3c2)cc1 | 32.2%
32 | COc1ccc2[nH]c3c(c2c1)CC(C)NC3=O (configuration not stated) | 87% (active)
33 | CN1CCN(CC(=O)Nc2nnc(-c3cccs3)s2)CC1 | -26.2%
34 | CC1(c2ccccc2)CC(C)(C)N(C(=O)c2cc([N+](=O)[O-])cc([N+](=O)[O-])c2)c2ccccc21 (configuration not stated) | -2.3%
35 | COc1ccc2cc(C(=O)/C=C/c3cc(OC)c(OC)c(OC)c3)ccc2c1 | 52.7%
36 | CCOC(=O)c1c(NC(=O)C(=O)N/N=C/c2ccc(OCC)cc2)sc2c1CCCCC2 | -14.4%
37 | COC(=O)C1CC(c2ccc(Cl)cc2)=NO1 (configuration not stated) | -38.4%
38 | CCC(=O)NC(C)C(c1cccs1)N1CCN(Cc2ccccc2)CC1 (configuration not stated) | -18.4%
39 | O=C1c2ccccc2C(=O)C2OC12 (configuration not stated) | 70.9% (active)
40 | N#CC1=C(N2CCCCC2)c2cc3c(n2C1=O)CCCC3 | 7.7%
41 | CCOC(=O)c1cccc(NC(=O)Nc2ccc(OCC)cc2)c1 | -13.8%
42 | COc1ccc(NC(=O)CSc2[nH]c(=O)cc(C)c2C#N)cc1OC | -23.7%
43 | Cc1ccc(S(=O)(=O)C(C#N)c2nc3ccccc3nc2OCCO)cc1 (configuration not stated) | -27.7%
44 | O=C(Nc1ccc(Cl)cc1)Nc1nnc(CSCc2ccccc2)s1 | -3.9%
45 | Cc1ccc2c(c1)N(C(=O)CCC(=O)NCc1cccnc1)CC(C)O2 (configuration not stated) | -33%
46 | COc1cc(NC(=O)c2ccco2)c(OC)cc1NC(=O)CSc1ncc(-c2ccc(F)cc2)[nH]1 | -33.5%
47 | COc1cccc2c(Nc3ccccc3C)cc(C)nc12 | 6.4%
48 | COc1cccc(C2CC(c3ccc(Cl)cc3)Nc3nc(N)nn32)c1 (configuration not stated) | 13.7%
49 | Cc1cc(=O)oc(C)c1C(=O)OCC(=O)c1ccc(Cl)cc1 | 79.2% (active)
50 | CC(=O)Nc1ccc(NC(=O)c2ccc(CN3CCc4ccccc4C3)cc2)cc1 | 21.2%

Row | SMILES | inhibition
51 | O=C(Cn1c(C(F)(F)F)nc2ccccc21)N1CCCC1 | -9.5%
52 | Cc1ccc2nc(NC(=O)c3ccc(-c4nc5ccccc5s4)s3)sc2c1 | -74.1%
53 | COc1ccc(CCNC(=O)c2oc3ccc(OC)cc3c2C)cc1 | -13.3%
54 | O=C(NCc1cn2ccccc2n1)c1ccccc1 | -22.2%
55 | CC1=C/C(=N\NC(=S)NCCc2ccccc2)CC(C)(C)C1 | -43.4%
56 | CCOC(=O)c1c(N)sc2c(OCC)c(Br)ccc12 | -11.3%
57 | COc1ccc(/C(C)=N/OC/C(O)=C(\C#N)c2nc3ccccc3[nH]2)cc1OC | 5.6%
58 | CCN(CCn1cccn1)Cc1cn[nH]c1-c1cccc2ccccc12 | -11.1%
59 | CCN1CCN(Cc2ccc(NC(=O)c3cc(NC(=O)C(=O)c4c[nH]c5ccccc45)cc(OC)c3)cc2C(F)(F)F)CC1 | -3.5%
60 | COc1ccc(C(CC(=O)c2ccccc2)CC(=O)c2ccccc2)cc1OC | -7.4%
61 | COC(=O)C1=C(C)Nc2c(c(=O)n(C)c(=O)n2C)C1c1ccc(C)cc1 (configuration not stated) | -27.5%
62 | COC(=O)CC(NS(=O)(=O)c1cccs1)c1ccc2c(c1)OCO2 (configuration not stated) | -20.9%
63 | O=C(NC(=S)NCc1ccccc1)C1CCCCC1 | 11.8%
64 | CCOC(=O)Cc1c(C)nc2c(-c3ccccc3)c[nH]n2c1=O | -6.6%
65 | CCC(=O)N1CCN(c2nc(C)nc3sc(C)c(C)c23)CC1 | 9.5%
66 | Cc1sc2ncnc(NC3CCN(Cc4ccccc4)CC3)c2c1C | 42.7%
67 | Cc1[nH]n(-c2cccc(Cl)c2)c(=O)c1-c1ccccc1 | -18%
68 | COc1ccc(C(=O)N/N=C/c2c(C)[nH]c(=O)[nH]c2=O)cc1 | -27.4%
69 | Cc1cc(C)nc(SCc2nnc(SCC(=O)Nc3c(C)cccc3C)o2)n1 | -14%
70 | CN(C(=O)CCl)C1CCCc2ccccc21 (configuration not stated) | 55.5% (active)
71 | C=CCNC(=O)/C(C#N)=C/c1ccc(OS(=O)(=O)c2ccc(C)cc2)c(OC)c1 | 10%
72 | CCOC(=O)c1ccc(Oc2cn[nH]c2-c2ccc(O)cc2O)cc1 | 5.5%
73 | O=C(N/N=C/c1cccs1)c1cc(-c2ccncc2)nc2ccccc12 | 4.8%
74 | CC(C)(C)NC(=O)CN(C(=O)C1CSC(=O)C1)c1ccc2c(c1)OCCO2 (configuration not stated) | -20.5%
75 | CCOc1cccc(/C=N/Nc2nc(N3CCCC3)nc(N3CCCC3)n2)c1O | 33.4% (active)

Row | SMILES | inhibition
76 | Fc1ccc(NC(=S)Nc2cccnc2)c(F)c1F | -19.1%
77 | CCOC(=O)/C(=C\c1ccccc1)C(=O)c1cc(C(C)=O)c(Nc2ccccc2)s1 | 57.5%
78 | Cc1ccc(-c2cc(C)nc3ncnn23)cc1 | -4.1%
79 | CNC(=O)NC(=O)Cn1cnc2sc(-c3ccccc3)cc2c1=O | 0.3%
80 | CCOc1ccc2nc(SCC#N)c(C#N)cc2c1 | 68.2% (active)
81 | O=C(CSc1nnc(-c2cccnc2)n1Cc1ccccc1)NCc1ccco1 | 8.8%
82 | COc1ccc(C(=O)NC(=S)N(C)Cc2ccccc2)cc1Br | 45% (active)
83 | CC(/C=C/c1ccccc1)=N\NC(=O)c1ccc(Br)cc1 | 43.7%
84 | O=C(CSCc1ccccc1)Nc1ccc(F)c(F)c1 | -34.3%
85 | COc1ccc(NC(=S)Nc2ccc(N)c([N+](=O)[O-])c2)cc1 | -69.8%
86 | O=C(NCC(Cl)c1ccc2ccccc2c1)c1c(F)cccc1F (configuration not stated) | 31.2% (active)
87 | Cc1cccc(/C=C/C(=O)c2ccc(NC3=NCCCS3)cc2)c1 | 32.1%
88 | COc1ccc(OCCC(=O)OCC(=O)NC(=O)NC(C)(C)C)cc1 | 7%
89 | Cc1cccc(C(=O)Nc2ccc(C(=O)Nc3ccc(O)cc3)cc2)c1 | -22.1%
90 | COc1ccc2nc(SCC(=O)Nc3nccs3)[nH]c2c1 | -39.1%
91 | O=C(CSc1ncccc1C(=O)O)NC1CCCCC1 | -47.1%
92 | CC(=O)N1CCn2c3c(c(=O)c4cc(C)ccc42)CCC31 (configuration not stated) | -6.4%
93 | O=[N+]([O-])c1cccnc1N/N=C/c1ccccc1O | -18.6%
94 | Cc1ccc(-n2nc3c(=O)n(CC(=O)NCc4ccccn4)nc(C)c3c2C)cc1 | -3.4%
95 | CCOc1cc(N2CCOCC2)c(OCC)cc1NC(=O)c1nc2nccc(C)n2n1 | -8.4%
96 | COc1ccccc1S(=O)(=O)Nc1cc(S(=O)(=O)N2CCCCC2)ccc1N1CCOCC1 | -35.7%
97 | S=C(Nc1ccccc1)N1CCN(c2ccccn2)CC1 | -29.8%
